A number with no mark means an inactive call. Active and inactive are the calls of the source. Rule as the data show it: active = inhibition score above about 11; inactive = the rest.
Assay: S. cerevisiae short- and long-term growth effects – BY4741, OD595, 24 h, dose response (AID 489042)
Conditions: flow cytometer event count, 7 d (AID 449753), active compounds read high

Structure (SMILES)	inhibition score
CCN(CC)C(=O)c1ccc2nc3ccccc3nc2c1	0
CC(C)(C)Nc1ncnc2c1cnn2-c1ccccc1	0
O=C(O)c1cnc2ccccc2n1	0
O=C(c1cccc2nc3ccccc3nc12)N1CCOCC1	0
CCc1nc(NC(C)(C)C)c2cnn(-c3ccccc3)c2n1	0
C[C@@]12C(=O)OC(=O)[C@]1(C)C1CCC2O1	11 (active)
CCC(=Nc1ccccc1O)C1=C(O)CC(c2ccccc2)CC1=O (centres undefined)	0
CNC(=O)c1cccc2nc3ccccc3nc12	0
NC(=O)CSc1nnc(-c2ccc([N+](=O)[O-])cc2)o1	0
O=C1c2c(O)ccc(O)c2C(=O)c2c(NCCNCCO)ccc(NCCNCCO)c21	0
CCN(CC)c1ccc2nc3ccc(N)cc3[n+](-c3ccccc3)c2c1	0
c1ccc2nc3ccccc3nc2c1	0
C=CCSc1nnc(-c2ccc([N+](=O)[O-])cc2)o1	0
CC(C)(C)n1nc(-c2ccc(F)cc2)c2c(N)ncnc21	0
C#CCSc1nnc(-c2ccc([N+](=O)[O-])cc2)o1	0
Cc1ccc(-c2nn(C(C)(C)C)c3ncnc(N)c23)cc1	0
CC(C)(C)n1nc(-c2ccc(Cl)cc2)c2c(N)ncnc21	0
Cc1cc(C)cc(NC(=O)CN2CCN(c3ccccn3)CC2)c1	0
c1ccc2[nH]c3cc4ncnc4cc3nc2c1	0
Cc1cc(C)c2[nH]c3nc(SCC(=O)O)nnc3c2c1	0
CCCCCNC(=O)C(=O)C1C(=O)Nc2ccccc21 (centres undefined)	0
COc1ccc2c(c1)c1nnc(SC)nc1n2C	0
Cc1ccccc1NC(=O)c1cccc2nc3ccccc3nc12	0
COc1ccc2nc3ccccc3nc2c1N	0
COc1ccc2nc3ccccc3nc2c1NC(=O)c1ccccc1Cl	0
Cc1cccc2nc3ccccc3nc12	0
O=C(/C=C/c1cccs1)NC(=S)NNC(=O)Cc1cccs1	11 (active)
COc1ccc2nc3cccc(OC)c3nc2c1	0
COc1ccc2c3c(cccc13)N(C)N=C2C	0

Reference: PubChem BioAssay AID489042 (NMMLSC, 2010)
